# Results reported in the supplement of paper PMC8728848.
# The sample as a whole holds a higher share of the strongest signals than the screen did.
# B1: MXA PilAct-eGFP (Myxococcus xanthus), Q59589 (protein)
# chain: MRVSRFNPRNRGFTLIELMIVVAIIGILAAIAIPNFIKFQARSKQSEAKTNLKALYTAQKSFFSEKDRYSDFANEIGFAPERGNRYGYRVSAAAGDCEVRNAADLPVPAAGVPCISNDSFRFGANSAIDDPTPVVARFVPQGAAGWNTTLGVQPTIADCPNCNFFAGARGNADNEATFDDWVIAGFEGSGQVGPCSEAGNVASGTPYNTRNDVACDGAAQ
# What was measured:
# Assay in all cases: glycan array binding signal (z-score within array); higher = stronger binding
# Conditions in all cases: glycan notation: IUPAC condensed, linker removed
# GalNAc(a1-3)GalNAc = biological target: GalNAc(a1-3)GalNAc
# Method in brief: (§1)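 Columns mapping to the same glycan were averaged after glycan names were converted to IUPAC-condensed notation. The data come from 3228 arrays in the Consortium for Functional Glycomics database, limited to those with an available protein sequence. Binding is reported as a within-array Z-score averaged across arrays of one protein sequence and across linkers.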
# GalNAc6S(b1-4)GlcNAc = biological target: GalNAc6S(b1-4)GlcNAc
# Method in brief: as §1
# Glc(b1-6)Glc = biological target: Glc(b1-6)Glc
# Method in brief: as §1
# [1] = biological target: GlcNAc(a1-3)Gal(b1-4)GlcNAc
# Method in brief: as §1
# [2] = biological target: GlcNAc(a1-4)Gal(b1-4)GlcNAc(b1-3)Gal(b1-4)GlcNAc(b1-3)Gal(b1-4)GlcNAc
# Method in brief: as §1
# [3] = biological target: GlcNAc(a1-4)Gal(b1-4)GlcNAc(b1-3)Gal(b1-4)[Fuc(a1-3)]GlcNAc(b1-3)Gal(b1-4)[Fuc(a1-3)]GlcNAc
# Method in brief: as §1
# [4] = biological target: GlcNAc(b1-2)Man(a1-3)[GlcNAc(b1-2)Man(a1-6)]Man(b1-4)GlcNAc(b1-4)GlcNAc
# Method in brief: as §1
# [5] = biological target: GlcNAc(b1-3)Gal(b1-4)GlcNAc(b1-3)Gal(b1-4)GlcNAc(b1-3)Gal(b1-4)GlcNAc(b1-2)Man(a1-3)[GlcNAc(b1-3)Gal(b1-4)GlcNAc(b1-3)Gal(b1-4)GlcNAc(b1-3)Gal(b1-4)GlcNAc(b1-2)Man(a1-6)]Man(b1-4)GlcNAc(b1-4)GlcNAc
# Method in brief: as §1
# [6] = biological target: GlcNAc(b1-3)Gal(b1-4)GlcNAc(b1-3)Gal(b1-4)GlcNAc(b1-3)Gal(b1-4)GlcNAc(b1-3)Gal(b1-4)GlcNAc(b1-2)[GlcNAc(b1-3)Gal(b1-4)GlcNAc(b1-3)Gal(b1-4)GlcNAc(b1-3)Gal(b1-4)GlcNAc(b1-3)Gal(b1-4)GlcNAc(b1-6)]Man(a1-6)[GlcNAc(b1-3)Gal(b1-4)GlcNAc(b1-3)Gal(b1-4)GlcNAc(b1-3)Gal(b1-4)GlcNAc(b1-3)Gal(b1-4)GlcNAc(b1-2)Man(a1-3)]Man(b1-4)GlcNAc(b1-4)[Fuc(a1-6)]GlcNAc
# Method in brief: as §1
# [7] = biological target: GlcNAc(b1-3)Gal(b1-4)GlcNAc(b1-3)[GlcNAc(b1-3)Gal(b1-4)GlcNAc(b1-3)]GalNAc
# Method in brief: as §1
# Kdn(a2-3)Gal(b1-3)GlcNAc = biological target: Kdn(a2-3)Gal(b1-3)GlcNAc
# Method in brief: as §1
# Kdn(a2-3)Gal(b1-4)GlcNAc = biological target: Kdn(a2-3)Gal(b1-4)GlcNAc
# Method in brief: as §1
# [8] = biological target: Man(a1-3)[Man(a1-6)]Man(a1-6)[Man(a1-3)]Man(b1-4)GlcNAc(b1-4)GlcNAc
# Method in brief: as §1
# [9] = biological target: Neu5Ac(a2-3)Gal(b1-3)GlcNAc(b1-6)GalNAc
# Method in brief: as §1
# [10] = biological target: Neu5Ac(a2-3)Gal(b1-3)[Fuc(a1-4)]GlcNAc
# Method in brief: as §1
# [11] = biological target: Neu5Ac(a2-3)Gal(b1-4)[Fuc(a1-3)]GlcNAc
# Method in brief: as §1
# [12] = biological target: Neu5Ac(a2-3)Gal(b1-4)[Fuc(a1-3)]GlcNAc(b1-3)Gal(b1-4)GlcNAc
# Method in brief: as §1
# [13] = biological target: Neu5Ac(a2-6)Gal(b1-4)GlcNAc(b1-2)Man(a1-3)[GlcNAc(b1-4)][Neu5Ac(a2-6)Gal(b1-4)GlcNAc(b1-2)Man(a1-6)]Man(b1-4)GlcNAc(b1-4)GlcNAc
# Method in brief: as §1
# [14] = biological target: Neu5Ac(a2-6)Gal(b1-4)GlcNAc(b1-2)Man(a1-3)[Man(a1-6)]Man(b1-4)GlcNAc(b1-4)GlcNAc
# Method in brief: as §1
# [15] = biological target: Neu5Ac(a2-6)Gal(b1-4)GlcNAc(b1-2)Man(a1-6)Man(b1-4)GlcNAc(b1-4)GlcNAc
# Method in brief: as §1
# [16] = biological target: Neu5Ac(a2-6)Gal(b1-4)GlcNAc(b1-2)[Neu5Ac(a2-6)Gal(b1-4)GlcNAc(b1-4)]Man(a1-3)[GlcNAc(b1-4)][Neu5Ac(a2-6)Gal(b1-4)GlcNAc(b1-2)[Neu5Ac(a2-6)Gal(b1-4)GlcNAc(b1-6)]Man(a1-6)]Man(b1-4)GlcNAc(b1-4)GlcNAc
# Method in brief: as §1
# [17] = biological target: Neu5Ac(a2-6)Gal(b1-4)GlcNAc(b1-2)[Neu5Ac(a2-6)Gal(b1-4)GlcNAc(b1-4)]Man(a1-3)[GlcNAc(b1-4)][Neu5Ac(a2-6)Gal(b1-4)GlcNAc(b1-4)Man(a1-6)]Man(b1-4)GlcNAc(b1-4)GlcNAc
# Method in brief: as §1
# [18] = biological target: Neu5Ac(a2-6)GlcNAc(b1-4)GlcNAc(b1-4)GlcNAc
# Method in brief: as §1
# [19] = biological target: Neu5Ac(a2-8)Neu5Ac(a2-3)[GalNAc(b1-4)]Gal(b1-4)Glc
# Method in brief: as §1
# [20] = biological target: Neu5Ac9Ac(a2-3)Gal(b1-3)GlcNAc
# Method in brief: as §1
# [21] = biological target: Neu5Gc(a2-3)Gal(b1-3)GlcNAc
# Method in brief: as §1
binder,measurement,setting,value
B1,glycan array binding signal (z-score),GalNAc(a1-3)GalNAc,-1.12
same,glycan array binding signal (z-score),GalNAc6S(b1-4)GlcNAc,0.26
same,glycan array binding signal (z-score),Glc(b1-6)Glc,1.37
same,glycan array binding signal (z-score),[1],-0.245
same,glycan array binding signal (z-score),[2],0.596
same,glycan array binding signal (z-score),[3],1.45
same,glycan array binding signal (z-score),[4],0.002
same,glycan array binding signal (z-score),[5],3.99
same,glycan array binding signal (z-score),[6],3.85
same,glycan array binding signal (z-score),[7],-0.168
same,glycan array binding signal (z-score),Kdn(a2-3)Gal(b1-3)GlcNAc,0.462
same,glycan array binding signal (z-score),Kdn(a2-3)Gal(b1-4)GlcNAc,-0.846
same,glycan array binding signal (z-score),[8],-0.784
same,glycan array binding signal (z-score),[9],-0.507
same,glycan array binding signal (z-score),[10],-0.236
same,glycan array binding signal (z-score),[11],-0.025
same,glycan array binding signal (z-score),[12],-0.9
same,glycan array binding signal (z-score),[13],-1.03
same,glycan array binding signal (z-score),[14],3.09
same,glycan array binding signal (z-score),[15],2.91
same,glycan array binding signal (z-score),[16],-0.369
same,glycan array binding signal (z-score),[17],-0.544
same,glycan array binding signal (z-score),[18],-0.645
same,glycan array binding signal (z-score),[19],3.6
same,glycan array binding signal (z-score),[20],4.29
same,glycan array binding signal (z-score),[21],0.057
